From PubChem BioAssay (EPA / NIEHS)
Several values for one entry are separate records, joined by “and”; a condition that tells them apart may be missing. Equal values may be shown once. Activity calls are given as the source filed them. The calls were made as follows: active = hit-call score of the fitted dose curve at least 0.9, where 1 is the maximum; inactive = score below 0.9.

read-out: not listed separately; assay: BSK_BT_PBMCCytotoxicity: PBMC Cytotoxicity Assessment in the BioMAP Diversity Plus: BT Assay (AID 2284225); conditions: primary human B cells with PBMC;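 also: PBMC viability measured by Alamar Blue dye reduction fluorescence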
Procedure, shortened: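 PBMC (75,000/well) pretreated with compound 1 h, then activated with SEB and TSST-1 (20 ng/mL each final), incubated 90 h; Alamar Blue added 6 h, fluorescence read at 546/580 nm. Fitted relative to DMSO.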

With Cc1c([N+](=O)[O-])c(C)c([N+](=O)[O-])c(C(C)(C)C)c1[N+](=O)[O-] as the compound, how does the outcome read?
Its outcome is “inactive”.

Which outcome does the source give for CCC(C)(C#N)N=NC(C)(C#N)CC (stereo unspecified) here?
The outcome was “inactive”.

For O=S(=O)(c1ccc(Cl)cc1)c1cc(Cl)c(Cl)cc1Cl, which outcome is on record?
The outcome was “inactive”.

With Oc1cccc(-c2ccccc2)c1 as the compound, how does the outcome read?
The outcome was “inactive”.

Which outcome does the source give for Nc1ccc(N)cc1 here?
The outcome was “inactive”.

For Cc1ccccc1OP(=O)(Oc1ccccc1)Oc1ccccc1, which outcome is on record?
The outcome was “inactive”.

For CCOC(=O)C(SP(=S)(OC)OC)c1ccccc1 (stereo unspecified), which outcome is on record?
The outcome was “inactive”.

For c1ccc(-c2cccc(-c3ccccc3)c2)cc1, which AC50 is on record?
Its AC50 is 32.8 µM (active).

With CCOP(=O)(OCC)OC(=CCl)c1ccc(Cl)cc1Cl as the compound, how does the outcome read?
Its outcome is “inactive”.

With CCOC(=O)CC(=O)CCl as the compound, how does the AC50 read?
Its AC50 is 19 µM (active).

With OC(Cc1ccccc1Cl)(Cn1cncn1)C1(Cl)CC1 (stereo unspecified) as the compound, how does the outcome read?
The outcome was “inactive”.

With OC(Cc1ccccc1Cl)(Cn1[nH]cnc1=S)C1(Cl)CC1 (stereo unspecified) as the compound, how does the outcome read?
The outcome was “inactive”.

Which outcome does the source give for Cc1cc(Cl)ccc1OC(C)C(=O)O (stereo unspecified) here?
Its outcome is “inactive”.

Which outcome does the source give for Cc1cccc(OP(=O)(Oc2cccc(C)c2)Oc2cccc(C)c2)c1 here?
Its outcome is “inactive”.

With Cc1ccc2nc3sc(=O)sc3nc2c1 as the compound, how does the outcome read?
Its outcome is “inactive”.

Which outcome does the source give for C[C@]12CC[C@@H](O)C[C@@H]1CC[C@@H]1[C@@H]2CC[C@]2(C)C(=O)CC[C@@H]12 here?
Its outcome is “inactive”.

Which outcome does the source give for CC(C)(COCC1CO1)COCC1CO1 (stereo unspecified) here?
Its outcome is “inactive”.

For Cc1ccccc1OP(=O)(Oc1ccccc1C)Oc1ccccc1C, which outcome is on record?
Its outcome is “inactive”.

For Oc1c(Br)cc(Br)cc1Br, which outcome is on record?
The outcome was “inactive”.

Which AC50 does the source give for N#CCCC(Br)(C#N)CBr (stereo unspecified) here?
The AC50 was 9.18 µM (active).

For CC(C)N(C(=O)CCl)c1ccccc1, which AC50 is on record?
Its AC50 is 20 µM (active).

For CC1(C)[C@H](C(=O)O[C@H](C#N)c2cccc(Oc3ccccc3)c2)[C@@H]1/C=C(\Cl)C(F)(F)F, which outcome is on record?
The outcome was “inactive”.

read-out: Secreted IgG (sIgG), gene 3500; assay: BSK_BT_sIgG: BioMAP Diversity Plus: BT Assay for Secreted IgG (sIgG) Biomarker Activity (AID 2284226); conditions: primary human B cells with PBMC
Procedure, shortened: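 Read-out: ELISA for secreted IgG after 24 h of chemical exposure in a B cell plus PBMC co-culture. Values reflect upward-direction fitting against DMSO negative controls.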

Which AC50 does the source give for O=S(=O)(c1ccc(Cl)cc1)c1cc(Cl)c(Cl)cc1Cl here?
The AC50 was 20 µM (active).

With Oc1cccc(-c2ccccc2)c1 as the compound, how does the outcome read?
The outcome was “inactive”.

Which outcome does the source give for CCOC(=O)C(SP(=S)(OC)OC)c1ccccc1 (stereo unspecified) here?
Its outcome is “inactive”.

For c1ccc(-c2cccc(-c3ccccc3)c2)cc1, which AC50 is on record?
The AC50 was 15.7 µM (active).

For CCOC(=O)CC(=O)CCl, which AC50 is on record?
The AC50 was 4.86 µM (active).

For OC(Cc1ccccc1Cl)(Cn1cncn1)C1(Cl)CC1 (stereo unspecified), which AC50 is on record?
The AC50 was 20 µM (active).

Which outcome does the source give for Cc1cc(Cl)ccc1OC(C)C(=O)O (stereo unspecified) here?
Its outcome is “inactive”.

Which outcome does the source give for Cc1cccc(OP(=O)(Oc2cccc(C)c2)Oc2cccc(C)c2)c1 here?
The outcome was “inactive”.

Which AC50 does the source give for C[C@]12CC[C@@H](O)C[C@@H]1CC[C@@H]1[C@@H]2CC[C@]2(C)C(=O)CC[C@@H]12 here?
Its AC50 is 20 µM (active).

For CC(C)N(C(=O)CCl)c1ccccc1, which AC50 is on record?
The AC50 was 7.82 µM (active).

read-out: not listed separately; assay: BSK_BT_Bcell_Proliferation: Viability Assessment in the BioMAP Diversity Plus: BT Assay for B cell Proliferation (AID 2284227); conditions: primary human B cells with PBMC
Procedure, shortened: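 Using a human primary B cell–PBMC co-culture, the assay measures total protein by sulforhodamine B absorbance as a gauge of proliferation after 72 h. Analysis followed the positive fitting direction with DMSO as baseline.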

Which outcome does the source give for Cc1c([N+](=O)[O-])c(C)c([N+](=O)[O-])c(C(C)(C)C)c1[N+](=O)[O-] here?
Its outcome is “inactive”.

For CCC(C)(C#N)N=NC(C)(C#N)CC (stereo unspecified), which outcome is on record?
Its outcome is “inactive”.

Which AC50 does the source give for O=S(=O)(c1ccc(Cl)cc1)c1cc(Cl)c(Cl)cc1Cl here?
Its AC50 is 30.1 µM (active).

For Oc1cccc(-c2ccccc2)c1, which outcome is on record?
Its outcome is “inactive”.

Which outcome does the source give for Nc1ccc(N)cc1 here?
Its outcome is “inactive”.

For Cc1ccccc1OP(=O)(Oc1ccccc1)Oc1ccccc1, which outcome is on record?
Its outcome is “inactive”.

For CCOC(=O)C(SP(=S)(OC)OC)c1ccccc1 (stereo unspecified), which outcome is on record?
Its outcome is “inactive”.

Which AC50 does the source give for c1ccc(-c2cccc(-c3ccccc3)c2)cc1 here?
The AC50 was 33.3 µM (active).

Which outcome does the source give for CCOP(=O)(OCC)OC(=CCl)c1ccc(Cl)cc1Cl here?
The outcome was “inactive”.

Which AC50 does the source give for CCOC(=O)CC(=O)CCl here?
Its AC50 is 16.9 µM (active).

With OC(Cc1ccccc1Cl)(Cn1cncn1)C1(Cl)CC1 (stereo unspecified) as the compound, how does the outcome read?
The outcome was “inactive”.

For OC(Cc1ccccc1Cl)(Cn1[nH]cnc1=S)C1(Cl)CC1 (stereo unspecified), which outcome is on record?
Its outcome is “inactive”.

Which outcome does the source give for Cc1cc(Cl)ccc1OC(C)C(=O)O (stereo unspecified) here?
The outcome was “inactive”.

With Cc1cccc(OP(=O)(Oc2cccc(C)c2)Oc2cccc(C)c2)c1 as the compound, how does the outcome read?
The outcome was “inactive”.

For Cc1ccc2nc3sc(=O)sc3nc2c1, which AC50 is on record?
Its AC50 is 5 µM (active).

For C[C@]12CC[C@@H](O)C[C@@H]1CC[C@@H]1[C@@H]2CC[C@]2(C)C(=O)CC[C@@H]12, which outcome is on record?
The outcome was “inactive”.

Which AC50 does the source give for CC(C)(COCC1CO1)COCC1CO1 (stereo unspecified) here?
The AC50 was 20 µM (active).

Which AC50 does the source give for Cc1ccccc1OP(=O)(Oc1ccccc1C)Oc1ccccc1C here?
The AC50 was 34.4 µM (active).

Which outcome does the source give for Oc1c(Br)cc(Br)cc1Br here?
The outcome was “inactive”.

Which AC50 does the source give for N#CCCC(Br)(C#N)CBr (stereo unspecified) here?
The AC50 was 6.35 µM (active).

Which AC50 does the source give for CC(C)N(C(=O)CCl)c1ccccc1 here?
The AC50 was 9.93 µM (active).

Which outcome does the source give for CC1(C)[C@H](C(=O)O[C@H](C#N)c2cccc(Oc3ccccc3)c2)[C@@H]1/C=C(\Cl)C(F)(F)F here?
Its outcome is “inactive”.

read-out: Interleukin 6 (IL6), IL6 (gene 3569); assay: BSK_BT_xIL6: BioMAP Diversity Plus: BT Assay for Interleukin 6 (IL6) Biomarker Activity (AID 2284228); conditions: primary human B cells with PBMC
Procedure, shortened: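 Readout: secreted IL-6 via Luminex xMAP multiplex, 24 h post-dosing. System: primary human B cells co-cultured with PBMC. Signal change scored relative to DMSO vehicle, positive fitting direction.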

For Cc1c([N+](=O)[O-])c(C)c([N+](=O)[O-])c(C(C)(C)C)c1[N+](=O)[O-], which outcome is on record?
The outcome was “inactive”.

With CCC(C)(C#N)N=NC(C)(C#N)CC (stereo unspecified) as the compound, how does the outcome read?
Its outcome is “inactive”.

Which outcome does the source give for O=S(=O)(c1ccc(Cl)cc1)c1cc(Cl)c(Cl)cc1Cl here?
The outcome was “inactive”.

With Oc1cccc(-c2ccccc2)c1 as the compound, how does the outcome read?
Its outcome is “inactive”.

For Nc1ccc(N)cc1, which outcome is on record?
The outcome was “inactive”.

Which outcome does the source give for Cc1ccccc1OP(=O)(Oc1ccccc1)Oc1ccccc1 here?
The outcome was “inactive”.

For CCOC(=O)C(SP(=S)(OC)OC)c1ccccc1 (stereo unspecified), which outcome is on record?
Its outcome is “inactive”.

Which outcome does the source give for c1ccc(-c2cccc(-c3ccccc3)c2)cc1 here?
The outcome was “inactive”.

With CCOP(=O)(OCC)OC(=CCl)c1ccc(Cl)cc1Cl as the compound, how does the AC50 read?
The AC50 was 10.4 µM (active).

For CCOC(=O)CC(=O)CCl, which AC50 is on record?
The AC50 was 11.8 µM (active).

For OC(Cc1ccccc1Cl)(Cn1cncn1)C1(Cl)CC1 (stereo unspecified), which outcome is on record?
Its outcome is “inactive”.

With OC(Cc1ccccc1Cl)(Cn1[nH]cnc1=S)C1(Cl)CC1 (stereo unspecified) as the compound, how does the outcome read?
The outcome was “inactive”.

For Cc1cc(Cl)ccc1OC(C)C(=O)O (stereo unspecified), which outcome is on record?
The outcome was “inactive”.

Which outcome does the source give for Cc1cccc(OP(=O)(Oc2cccc(C)c2)Oc2cccc(C)c2)c1 here?
Its outcome is “inactive”.

For Cc1ccc2nc3sc(=O)sc3nc2c1, which outcome is on record?
Its outcome is “inactive”.

With C[C@]12CC[C@@H](O)C[C@@H]1CC[C@@H]1[C@@H]2CC[C@]2(C)C(=O)CC[C@@H]12 as the compound, how does the outcome read?
Its outcome is “inactive”.

For CC(C)(COCC1CO1)COCC1CO1 (stereo unspecified), which outcome is on record?
Its outcome is “inactive”.

With Cc1ccccc1OP(=O)(Oc1ccccc1C)Oc1ccccc1C as the compound, how does the AC50 read?
The AC50 was 20 µM (active).

For Oc1c(Br)cc(Br)cc1Br, which outcome is on record?
The outcome was “inactive”.

For N#CCCC(Br)(C#N)CBr (stereo unspecified), which AC50 is on record?
Its AC50 is 9.34 µM (active).

For CC(C)N(C(=O)CCl)c1ccccc1, which AC50 is on record?
Its AC50 is 12.3 µM (active).

For CC1(C)[C@H](C(=O)O[C@H](C#N)c2cccc(Oc3ccccc3)c2)[C@@H]1/C=C(\Cl)C(F)(F)F, which AC50 is on record?
Its AC50 is 17.1 µM (active) and 8.49 µM (active).
